From article PMC5540273 (PLoS ONE, 2017)

Key:
Conditions in all cases: concentration: 1 μM,replicates: in singlicate; n = 1
[1] = system: T1, SNARK
T1 construct: gene NUAK2

[2] = system: SNRK
[3] = system: SRC
[4] = system: SRMS
[5] = system: SRPK1
[6] = system: SRPK2
[7] = system: SRPK3
[8] = system: STK16
[9] = system: STK33
[10] = system: STK35
[11] = system: STK36
[12] = system: STK39
[13] = system: SYK
[14] = system: SgK110
[15] = system: T2, TAK1
T2 construct: gene MAP3K7

[16] = system: TAOK1
[17] = system: TAOK2
[18] = system: TAOK3
[19] = system: TBK1
[20] = system: TEC
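Further: KINOMEscan kinase panel screen.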

| SMILES | %Inh [1] | %Inh [2] | %Inh [3] | %Inh [4] | %Inh [5] | %Inh [6] | %Inh [7] | %Inh [8] | %Inh [9] | %Inh [10] | %Inh [11] | %Inh [12] | %Inh [13] | %Inh [14] | %Inh [15] | %Inh [16] | %Inh [17] | %Inh [18] | %Inh [19] | %Inh [20] |
| --- | --- | --- | --- | --- | --- | --- | --- | --- | --- | --- | --- | --- | --- | --- | --- | --- | --- | --- | --- | --- |
| CN(C)CCOc1ccc(-c2cc(-c3c[nH]nc3-c3ccccn3)ccn2)cc1 [GW835314] | 19% | 80% | 20% | 0% | 0% | 0% | 19% | 75% | 0% | 0% | 47% | 0% | 26% | 0% | 26% | 23% | 0% | 0% | 18% | 13% |
| Cc1cc(C(=O)Nc2ccc(Oc3ccc4nc(NC(=O)C5CC5)cn4n3)cc2)nn1-c1ccccc1 | 0% | 0% | 34% | 0% | 8% | 33% | 30% | 18% | 0% | 0% | 0% | 7% | 22% | 0% | 0% | 0% | 1% | 0% | 57% | 37% |
| Cl.Cl.Nc1nc(-c2ccc3c(N)n[nH]c3c2)cc(N2CCCC(NC(=O)c3ccccc3)C2)n1 (stereo not drawn) [GSK2286775] | 21% | 0% | 0% | 0% | 56% | 0% | 53% | 31% | 0% | 0% | 0% | 0% | 0% | 0% | 0% | 0% | 0% | 0% | 76% | 6% |
| NC(=O)c1cc(-c2ccccc2)cc2c(C3CCNCC3)c[nH]c12 [GSK301362] | 91.8% | 0% | 0% | 0% | 58% | 0% | 0% | 8% | 0% | 49% | 3% | 15% | 34% | 0% | 0% | 95.8% | 28% | 90% | 12% | 24% |
| CCn1c(-c2nonc2N)nc2c(C#CC(C)(C)O)nc(OCCN)cc21.Cl.Cl [GSK902056] | 11% | 0% | 0% | 0% | 0% | 7% | 17% | 0% | 0% | 0% | 0% | 17% | 0% | 0% | 0% | 0% | 0% | 0% | 0% | 1% |
| Cc1occc1-c1nc(N)c(OC[C@@H](N)Cc2c[nH]c3ccccc23)cc1-c1cc2c(C)n[nH]c2cn1 [GSK1660450] | 96.9% | 0% | 95.6% | 0% | 71% | 0% | 56% | 3% | 84% | 28% | 67% | 4% | 0% | 0% | 97.2% | 99.6% | 89% | 99.6% | 6% | 0% |
| CCN(CC)CCOc1ccc(Nc2ncc3cc(-c4c(Cl)cccc4Cl)c(=O)n(C)c3n2)cc1 [SB-601273] | 92.6% | 7% | 100% | 90.8% | 50% | 70% | 9% | 53% | 62% | 98.8% | 99.5% | 60% | 89% | 84% | 65% | 99.1% | 99.4% | 99.9% | 42% | 89% |
| O=C(NCCNc1ccnc(NCc2ccc(F)cc2)n1)c1cc2ccccc2s1 [GSK1379944] | 31% | 0% | 4% | 0% | 13% | 0% | 0% | 78% | 0% | 0% | 2% | 1% | 14% | 17% | 0% | 0% | 14% | 0% | 19% | 21% |
| C=CC(=O)Nc1cc2c(Nc3ccc(F)c(Cl)c3)ncnc2cc1OCCCN1CCOCC1 [GW781483] | 0% | 14% | 71% | 0% | 4% | 32% |  | 0% | 8% |  |  | 22% | 6% | 0% | 20% | 0% | 0% | 0% | 0% | 39% |
| O=C(NCCCN1CCOC1=O)c1cnc(NCc2cc(Cl)ccc2Cl)nc1NC1CCCC1 | 0% | 5% | 11% | 0% | 39% | 0% | 26% | 15% | 0% | 13% | 10% | 0% | 15% | 0% | 0% | 0% | 10% | 0% | 24% | 18% |
| C[C@@H](Oc1cc(-c2cnn(C3CCNCC3)c2)cnc1N)c1c(Cl)ccc(F)c1Cl | 96.7% | 6% | 83% | 18% | 3% | 0% | 33% | 0% | 0% |  | 0% | 0% | 8% | 83% | 33% | 31% | 48% | 36% | 65% | 2% |
| C[C@@H]1CCN(C(=O)CC#N)C[C@@H]1N(C)c1ncnc2[nH]ccc12 | 73% | 15% | 0% | 0% | 39% | 18% | 1% | 0% | 0% | 0% | 0% | 0% |  | 50% |  | 0% | 0% | 0% | 10% | 39% |
| CNC(=O)c1ccccc1Sc1ccc2c(/C=C/c3ccccn3)n[nH]c2c1 | 77% | 9% | 4% | 0% | 82% | 12% | 21% | 12% | 0% | 25% | 24% | 0% | 5% | 0% | 15% | 0% | 0% | 0% | 36% | 0% |
| Cl.Oc1cc(-c2nc(-c3ccccc3)[nH]c2-c2ccncc2)ccc1Cl [SB-386023] | 24% | 0% | 88% | 12% | 0% | 0% | 5% | 7% | 0% | 0% | 53% | 0% | 0% | 32% | 9% | 11% | 29% | 5% | 10% | 1% |
| CC(C)Nc1cc(-c2ccc3c(N)n[nH]c3c2)nc(N)n1 [GSK2221681] | 17% | 0% | 0% | 0% | 69% | 0% | 43% | 19% | 0% | 0% | 0% | 3% | 3% | 0% | 2% | 4% | 0% | 0% | 35% | 0% |
| CN(C)CC(O)COc1ccc(Nc2nccc(-c3cnn4nc(N5CCOCC5)ccc34)n2)cc1 (stereo not drawn) [GW767488] | 93.6% | 31% | 5% | 100% | 76% | 8% | 80% | 98.7% | 54% | 5% | 56% | 79% | 4% | 0% | 63% | 59% | 34% | 37% | 58% | 7% |
| Cc1ccc2c(-c3ccncc3)c(-c3ccc(F)cc3)nn2c1.Cl [GW461484] | 4% | 0% | 7% | 5% | 0% | 17% | 0% | 8% | 14% | 0% | 53% | 21% | 26% | 0% | 70% | 0% | 0% | 0% | 21% | 0% |
| CC(C)N1C(=O)Cc2cc(Nc3ncc(C(F)(F)F)c(NCc4cccc(S(C)(=O)=O)c4)n3)ccc21 | 82% | 13% | 0% | 0% | 55% | 3% | 24% | 94.7% | 0% | 4% | 0% | 33% | 87% | 0% | 70% | 0% | 0% | 0% | 86% | 10% |
| Cc1n[nH]c2ccc(-c3cc(OC[C@@H](N)Cc4ccccc4)cnc3-c3ccoc3)cc12.O=C(O)C(F)(F)F.O=C(O)C(F)(F)F [GSK507358] | 18% | 0% | 10% | 0% | 61% | 4% | 34% | 6% | 73% | 95.9% | 0% | 0% | 0% | 0% | 97.9% | 92.4% | 5% | 74% | 18% | 0% |
| Cl.Cl.NC[C@H](CC1CCCCC1)NC(=O)c1cc(Br)c(-c2ccnc3[nH]ccc23)s1 [GSK1581427] | 90.5% | 0% | 28% | 0% | 82% | 14% | 87% | 27% | 89% | 23% | 0% | 6% | 19% | 82% | 0% | 42% | 0% | 4% | 1% | 0% |
| C[C@H]1Oc2cc(cnc2N)-c2c(nn(C)c2C#N)CN(C)C(=O)c2ccc(F)cc21 | 0% | 0% | 43% | 0% | 9% | 0% | 12% | 0% | 8% | 1% | 12% | 0% | 38% | 21% | 0% | 0% | 13% | 0% | 33% | 0% |
| CCN(CC)CCCCNc1ncc2cc(-c3c(Cl)cccc3Cl)c(NC(=O)NC(C)(C)C)nc2n1 | 42% | 12% | 100% | 31% | 35% | 8% | 0% | 4% | 0% | 15% | 77% | 0% | 11% | 25% | 57% | 99.2% | 99.5% | 99.5% | 0% | 0% |
| Cl.Cl.NC[C@H](Cc1ccc(C(F)(F)F)cc1)NC(=O)c1cc(Br)c(-c2ccnc3[nH]ccc23)s1 [GSK1487252] | 91.5% | 0% | 0% | 0% | 47% | 0% | 0% | 16% | 96.8% | 0% | 0% | 7% | 10% | 75% | 11% | 2% | 0% | 0% | 4% | 8% |
| Nc1nc(Nc2ccccc2)cc(-c2ccc3c(N)n[nH]c3c2)n1 [GSK2225749] | 21% | 0% | 0% | 0% | 80% | 2% | 83% | 59% | 14% | 0% | 24% | 0% | 0% | 0% | 36% | 32% | 2% | 23% | 28% | 0% |
| COc1ccc(C[C@@H](CN)NC(=O)c2cc(Br)c(-c3ccnc4[nH]ccc34)s2)cc1.Cl.Cl [GSK1389063] | 98.2% | 0% | 36% | 0% | 86% | 0% | 28% | 55% | 99.2% | 14% | 0% | 16% | 39% | 85% | 75% | 87% | 27% | 60% | 1% | 0% |
| Cc1ccc(-n2nc(C(C)(C)C)cc2NC(=O)Nc2ccc(OCCN3CCOCC3)c3ccccc23)cc1 [GW839464] | 0% | 0% | 0% | 8% | 64% | 0% | 29% | 6% | 21% | 0% | 0% | 0% | 9% | 22% | 76% | 0% | 1% | 0% | 31% | 34% |
| Cc1cc2cn[nH]c2cc1-c1cccc2c(N)c(C(N)=O)nnc12 | 62% | 11% | 17% | 35% | 49% | 14% | 34% | 0% | 0% | 0% | 0% | 47% | 20% | 0% | 69% | 83% | 37% | 39% | 47% | 94.9% |
